V-ATPase pH = regulators of yeast V-ATPase proton pumping, primary screen, pHLuorin cytosolic pH fluorescence. S. cerevisiae. response, % at 10 µM. 0.37% of 350,000 active. AID 504577, 2011; in the data active = response mostly above about 7.3%, no sharp cut-off; inactive = mostly below about 5.4%; also: actives read high
Rce1 inh = yeast Rce1p protease inhibitors, primary screen, biochemical, fluorescence, cell-free homogeneous; CAAX prenyl protease 2 (Saccharomyces cerevisiae (strain ATCC 204508 / S288c)), Q03530; yeast membranes, quenched prenylated peptide cleavage fluorescence; calls only; 0.27% of 290,000 active; AID 2563, 2010;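 active = fall in fluorescence gain of 50% or more versus controls, with final raw signal at or below 3038400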;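 also: plate controls were neutral control wells for no effect and wells lacking membranes for full effect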
Target sequence (Q03530 whole entry, looked up): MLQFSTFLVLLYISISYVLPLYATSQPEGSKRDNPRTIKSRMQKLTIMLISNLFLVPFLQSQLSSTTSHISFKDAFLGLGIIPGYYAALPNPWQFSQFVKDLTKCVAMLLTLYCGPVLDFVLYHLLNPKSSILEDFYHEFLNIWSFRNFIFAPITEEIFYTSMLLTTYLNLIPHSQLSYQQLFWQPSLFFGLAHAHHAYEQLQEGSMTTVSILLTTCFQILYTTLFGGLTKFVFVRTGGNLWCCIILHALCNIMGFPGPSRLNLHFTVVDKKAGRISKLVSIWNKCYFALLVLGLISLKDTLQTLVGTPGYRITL
NALP1 inh = NALP1 inflammasome inhibitors in reconstituted yeast, colorimetric, S. cerevisiae, triplicate retest | AID 2071, 2009 | inhibition, % at 10 µM | 0.61% of 280,000 active | S. cerevisiae NALP1/ASC/caspase-1 growth, X-gal OD620, 72 h; in the data active = inhibition mostly above about 24%, no sharp cut-off; inactive = mostly below about 32%
PERK inhibitor = block of dimerizer-induced PERK translation repression, primary screen, PERK inhibitor project, CHO PERK-DD cells, SEAP luminescence, HTS. CHO PERK-DD fusion, SEAP luminescence translation reporter. 0.17% of 220,000 active. Eukaryotic translation initiation factor 2-alpha kinase 3 (Homo sapiens), Q9NZJ5. inhibition, % at 5.6 µM;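 active = inhibition above the mean inhibition of all tested compounds plus 3 SD, set separately per screening campaign, cut at about 2.9% in these data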;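 also: PERK kinase domain activated by AP20187 dimerizer at 100 nM; 0% = DMSO with dimerizer and 100% = rapamycin at 8.4 µM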
NLRP3 yeast inh = NALP3 inflammasome inhibitors in reconstituted yeast, primary screen, luminescence, uHTS; Yeast reconstituted NLRP3/ASC/caspase-1, beta-gal luminescence, 24 h; inhibition, % at 10 µM; 0.39% of 330,000 active;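 active = inhibition of 50% or more; inactive = inhibition below 50%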;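 also: plate controls were induced DMSO wells for no effect and uninduced yeast grown without galactose for full effect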
CR mimetic SO = reduction of superoxide in aged yeast, primary screen, HTS; S. cerevisiae aged cells, superoxide DHE fluorescence; active compounds read low; superoxide response (% of plate mean), % at 10 µM; 0.18% of 330,000 active; AID 2690, 2010;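 active = superoxide response under a set limit, about three screen SD below normal, cut at about 65% in these data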;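 also: yeast aged for seven days with compound at 30 °C before DHE staining; 100% = average MFI of all compound-treated wells on the plate with controls excluded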
* hit, by the source's call; i = inactive; . = not tested or not shown; + = active, no number. Most compounds without a hit are left out; they make up all but 1.6% or so of the library.

SMILES | V-ATPase pH | Rce1 inh | NALP1 inh | PERK inhibitor | NLRP3 yeast inh | CR mimetic SO
COc1ccc(-c2ccc3[nH]c4c(c3c2)CCN2C(=O)[C@@H]([C@H](C)O)[C@@H](N(C)C(=O)Nc3ccc(F)cc3)C[C@@H]42)cc1 | -1 | . | . | . | . | .
O=c1c2ccccc2nc2c3ccccc3c(Cl)nn12 | . | i | 0 | 1 | . | .
COC(=O)/C(=N/Nc1ccccc1)N1CCCc2ccccc21 | -8 | i | 38 | 1 | -9 | 103
CCCCN1C(=O)C(CC(=O)NCCCN(C)C)CC(C(=O)N(C)C)=C1C (stereo unspecified) | -1 | . | . | . | . | .
O=Cc1ccc(-c2cc(Cl)ccc2Cl)[nH]1 | 1 | i | 9 | 3.3* | -5 | 103
Cc1ccc(S(=O)(=O)NCCCNS(=O)(=O)c2ccc(C)cc2)cc1 | -1 | . | . | . | 25 | 97
CCCc1nnc(NC(=O)CNc2ccc(F)cc2)s1 | 1 | i | -26 | 3.1* | 13 | 97
O=S(=O)(NC1CC2CCC1C2)c1ccc(Br)cc1 (stereo unspecified) | -4 | i | 19 | . | 43 | 147
O=S(=O)(c1cc(O)ccc1O)c1cccc2c(S(=O)(=O)c3cc(O)ccc3O)cccc12 | 2 | i | . | . | 11 | 102
COc1ccc2c(c1)cc(C(=O)N[C@@H](CCSC)C(=O)N1CCC(C(=O)O)CC1)n2C | -1 | + | 7 | . | 9 | 97
CCCc1nnc(NC(=O)CC(=O)Nc2ccccc2C(=O)O)s1 | 0 | i | 40* | 1 | 15 | 91
O=C(COC(=O)C1CCCC1)NCc1ccc(Cl)cc1 | 0 | i | -27 | 0 | -13 | 84
COc1ccccc1-n1c(-c2ccccc2)c[nH]c1=S | -5 | + | 1 | 0 | . | .
O=C(O)CCn1c(-c2ccccc2)cc2ccccc21 | 0 | i | 34* | 0 | -8 | 105
CCCCn1c(N)c(N(CC(C)C)C(=O)c2ccc(C)o2)c(=O)[nH]c1=O | 1 | . | . | . | 1 | 90
CCOc1ccc(C(=O)C(CN2CCOCC2)c2ccccc2)cc1 (stereo unspecified) | -1 | i | 84* | -1 | . | 100
CN(C)c1ccc(/C=N/NC(=O)CNC(=O)c2ccc3c(c2)OCCO3)cc1 | -1 | + | 21 | 1 | -18 | 99
COCOCCn1cc(CN2CCS(=O)(=O)N(Cc3ccc(-c4ccc(F)cc4)cc3)C(CC(C)C)C2=O)nn1 (stereo unspecified) | 2 | . | . | . | . | .
c1ccc(N2CCN(c3ccccc3)C2c2cccnc2)cc1 | -1 | i | 3 | 1 | 5 | 94
O=C(c1c[nH]c2ccccc12)C(Cl)c1ccccc1 (stereo unspecified) | 3 | i | 45* | . | 33 | 84
CCN(CC)C(=O)Oc1ccc(Cl)c2cccnc12 | 3 | i | 1 | 0 | 14 | 96
N#C/C(=C\c1c[nH]c2ccccc12)C(N)=O | 2 | i | 7 | 1 | -7 | 95
COC(C/C=C/[C@@H](O)[C@H](C)OCc1ccccc1)OC | 0 | + | . | . | 11 | .
CCOc1ccc2nc(NCCCNS(=O)(=O)c3ccc(F)cc3)c(C#N)cc2c1 | -2 | i | . | 0 | 2 | 123
CN(Cc1ccco1)S(=O)(=O)c1ccc(CN2C(=O)c3cccnc3C2=O)s1 | 13* | i | 7 | . | 8 | 122
SMILES | V-ATPase pH | Rce1 inh | NALP1 inh | PERK inhibitor | NLRP3 yeast inh | CR mimetic SO
O=C(NCCOc1ccccc1)C1Nc2ccc(OC(F)(F)F)cc2C2C=CCC12 (stereo unspecified) | 17* | i | . | . | 19 | 104
COc1ccncc1-c1ccccc1C1=CC(=O)CC(C)(C)C1=O | 4 | . | . | . | . | .
COCCNC(=S)N(c1ccccc1)C(C)C | -3 | i | 40* | 0 | -2 | 92
COc1cc(C(C#N)N2CCOCC2)ccc1O (stereo unspecified) | -4 | . | 16 | 3.5* | -6 | 107
CC(C)Oc1ccc(C(=O)N(CN2CCCC2=O)c2ccc(F)cc2)cc1 | 3 | i | 41* | 0 | -3 | 113
COc1cccc(/C=N/NC(=O)CCn2c3ccccc3c3ccccc32)c1 | 2 | i | 28 | 1 | 2 | 92
O=[N+]([O-])c1cc([N+](=O)[O-])c2oc(-c3ccccc3)c(Br)c2c1O | 0 | i | 16 | . | . | .
CC1=C(C(=O)N2CCOCC2)CC(CC(=O)NCC2CCCCC2)C(=O)N1Cc1ccccc1 (stereo unspecified) | 4 | . | . | . | . | .
CC1(C)Cc2nc3sc4c(NCCO)ncnc4c3cc2CS1 | 0 | i | 31* | 0 | 6 | 98
CC(OC(=O)[C@@H](NS(=O)(=O)c1ccccc1)C(C)C)C(=O)c1c(N)n(C)c(=O)n(C)c1=O (stereo partly specified) | -1 | . | . | . | . | .
COC(=O)c1cccc(S(=O)(=O)N2CCOCC2)c1 | -1 | i | 17 | 1 | 16 | 97
COc1ccc(CCN(C)CCCN2CC(c3ccccc3)CC2=O)cc1OC (stereo unspecified) | -2 | . | 22* | 0 | 16 | 71
C[C@H](CO)N1C[C@H](C)[C@@H](CN(C)C(=O)c2cnccn2)Oc2cc(C#CCC3CCCC3)ccc2S1(=O)=O | -3 | . | . | . | . | .
COc1ccc(C2c3[nH]c4ccccc4c3CCN2CCCn2cccn2)c(C)c1C (stereo unspecified) | 1 | i | 51* | -1 | 14 | 91
COc1cccc(C2c3[nH]c4ccccc4c3CCN2CCCn2cccn2)c1 (stereo unspecified) | -1 | i | 0 | 0 | 16 | 99
COc1cccc(-c2ccc3c(c2)O[C@H](CN(C)C(=O)c2ccccc2F)[C@H](C)CN([C@H](C)CO)S3(=O)=O)c1 | 1 | . | . | . | . | .
O[C@@H]1CN(Cc2cccs2)[C@@H](c2ccc(Cl)cc2)C[C@H]1n1cc(-c2ccc(F)cc2)nn1 | 1 | . | . | . | . | .
CCN(C(=O)COC(=O)c1cc(-c2cccs2)nc2ccccc12)C1CCS(=O)(=O)C1 (stereo unspecified) | 1 | + | 9 | 0 | 8 | 119
Cc1cc(O)c(-c2cc(C(=O)Nc3cccnc3)[nH]n2)cc1C | 4 | i | 37* | 0 | -2 | 93
Cc1ccc(-c2nnc(Nc3ccc(CC(N)=O)cc3)c3ccccc23)cc1S(=O)(=O)NCC1CCCO1 (stereo unspecified) | -3 | i | 0 | 0 | 0 | 92
CCN(CC)C(=O)C1=C(C)N(Cc2ccc(C(C)(C)C)cc2)C(=O)C(CC(=O)NCc2ccco2)C1 (stereo unspecified) | -2 | . | . | . | . | .
